Our source for the z-score and composite z-score values is PubChem BioAssay.

Activity calls are given as the source filed them.

The nature of test [1]: E. coli DRC41 culture turbidity changes, primary screen, E. coli filamentation inducer project, strain DRC41, OD650, 48 h (AID 1152).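 Also: E. coli MC1000 strain DRC41 lacking acrAB efflux pump and sulA.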 The settings on record: E. coli DRC41 (acrAB sulA), higher = more signal, called active from +8 up or from −8 down.
Test [2] in a line: small-molecule binders of probe aLefty1, primary screen, biochemical, small-molecule microarray, 635/667 nm fluorescence (AID 1153).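 Also: score merges spot fluorescence with signal-to-noise ratio from the scanned slide images.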 The settings on record: higher = more signal.
A short description of test [3]: PSAC antagonists in infected red cells, primary screen, cell-based, P. falciparum Indochina, OD700, 1 h (AID 1154). The settings on record: P. falciparum Indochina infected RBC osmotic lysis, higher = more signal, called active from +8 up or from −8 down.
Test [4] in a line: PSAC antagonists in infected red cells, primary screen, cell-based, P. falciparum Indochina, OD700, 2 h (AID 1155).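 Also: lysis reports solute entry through the parasite surface anion channel PSAC; channel blockers reduce lysis of infected cells.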 The settings on record: P. falciparum Indochina infected erythrocytes, osmotic lysis OD700; higher = more signal, called active from +8 up or from −8 down.
Test [5] in a line: osmotic lysis modulators in infected erythrocytes, primary screen, PSAC antagonist project, cell-based, P. falciparum Indochina, OD700, 3 h (AID 1156). The settings on record: higher = more signal, called active from +8 up or from −8 down.
A short description of test [6]: PSAC antagonists in infected red cells, primary screen, cell-based, P. falciparum Indochina, OD700, 18 h (AID 1157). The settings on record: P. falciparum Indochina infected erythrocytes, osmotic lysis OD700, 18 h; higher = more signal, called active from +8 up or from −8 down.
A short description of test [7]: modulators of S6 phosphorylation in cells, primary screen, cell-based, A549, cytoblot, luminescence, serum-stimulated (AID 1158).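 Also: serum-stimulated A549 lung adenocarcinoma cells; signal is phosphorylated S6 detected by cytoblot immunostaining with HRP secondary.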 The settings on record: A549 phospho-S6 cytoblot, 5 h, higher = more signal.
The target of test [8] is NADPH oxidase 2 (Homo sapiens) (UniProt P04839). As to the kind of experiment: NOX2-dependent H2O2 signal modulators, primary screen, NOX inhibitor project, cell-based, HEK293-NOX2, PMA-stimulated, Amplex Red fluorescence (AID 1159). Also: test concentration not given here. The settings on record: 45 min, higher = more signal, called active from +8 up or from −8 down.
Test [9] concerns the target NADPH oxidase 4 (Homo sapiens) (UniProt Q9NPH5). As to the kind of experiment: NOX4-dependent H2O2 signal modulators, primary screen, NOX inhibitor project, cell-based, HEK293-NOX4, tetracycline-induced, Amplex Red fluorescence (AID 1160). Conditions: 45 min, higher = more signal, called active from +8 up or from −8 down.
The target in test [10] is NADPH oxidase 5 (Homo sapiens) (UniProt Q96PH1). As to the kind of experiment: NOX5-dependent H2O2 signal modulators, primary screen, NOX inhibitor project, cell-based, HEK293-NOX5, Amplex Red fluorescence (AID 1161). Conditions: HEK293-NOX5, ionomycin, 45 min, higher = more signal.
Chain of NADPH oxidase 5 (Homo sapiens) (Q96PH1 whole entry, looked up): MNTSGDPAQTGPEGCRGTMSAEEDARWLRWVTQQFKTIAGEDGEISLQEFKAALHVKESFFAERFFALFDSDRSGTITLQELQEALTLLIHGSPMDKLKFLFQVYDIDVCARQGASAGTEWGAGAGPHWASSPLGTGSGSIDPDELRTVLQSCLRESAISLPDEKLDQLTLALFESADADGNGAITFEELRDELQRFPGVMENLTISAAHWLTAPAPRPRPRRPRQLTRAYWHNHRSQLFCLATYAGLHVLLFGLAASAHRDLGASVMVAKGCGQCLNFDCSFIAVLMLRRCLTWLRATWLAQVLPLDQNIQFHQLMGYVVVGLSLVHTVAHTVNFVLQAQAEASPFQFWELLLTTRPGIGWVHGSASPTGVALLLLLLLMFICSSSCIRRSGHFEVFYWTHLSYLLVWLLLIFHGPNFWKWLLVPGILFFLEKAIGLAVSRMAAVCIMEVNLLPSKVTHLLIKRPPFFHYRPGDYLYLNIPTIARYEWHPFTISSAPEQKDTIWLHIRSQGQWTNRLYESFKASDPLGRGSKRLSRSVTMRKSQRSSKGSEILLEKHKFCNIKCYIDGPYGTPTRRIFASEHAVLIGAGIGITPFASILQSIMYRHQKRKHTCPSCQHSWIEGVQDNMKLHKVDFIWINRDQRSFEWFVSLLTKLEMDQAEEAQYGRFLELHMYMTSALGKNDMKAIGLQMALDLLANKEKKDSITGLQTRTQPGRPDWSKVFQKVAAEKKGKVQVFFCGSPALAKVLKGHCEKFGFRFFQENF

Chain of NADPH oxidase 2 (Homo sapiens) (P04839 whole entry, looked up): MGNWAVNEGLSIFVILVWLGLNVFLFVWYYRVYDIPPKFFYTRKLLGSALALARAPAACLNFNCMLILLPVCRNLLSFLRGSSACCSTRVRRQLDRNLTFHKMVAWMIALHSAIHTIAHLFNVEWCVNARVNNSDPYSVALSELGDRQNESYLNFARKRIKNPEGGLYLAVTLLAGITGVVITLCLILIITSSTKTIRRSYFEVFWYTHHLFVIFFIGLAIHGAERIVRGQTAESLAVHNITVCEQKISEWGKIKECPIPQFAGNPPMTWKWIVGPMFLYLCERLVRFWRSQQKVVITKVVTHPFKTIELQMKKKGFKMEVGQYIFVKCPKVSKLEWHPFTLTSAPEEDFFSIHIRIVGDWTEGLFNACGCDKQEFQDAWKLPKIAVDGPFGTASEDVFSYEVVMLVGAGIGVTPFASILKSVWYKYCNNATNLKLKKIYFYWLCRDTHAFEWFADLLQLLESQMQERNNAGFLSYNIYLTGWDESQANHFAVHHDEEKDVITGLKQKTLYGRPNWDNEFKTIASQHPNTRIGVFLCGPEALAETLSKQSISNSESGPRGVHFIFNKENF
Chain of NADPH oxidase 4 (Homo sapiens) (Q9NPH5 whole entry, looked up): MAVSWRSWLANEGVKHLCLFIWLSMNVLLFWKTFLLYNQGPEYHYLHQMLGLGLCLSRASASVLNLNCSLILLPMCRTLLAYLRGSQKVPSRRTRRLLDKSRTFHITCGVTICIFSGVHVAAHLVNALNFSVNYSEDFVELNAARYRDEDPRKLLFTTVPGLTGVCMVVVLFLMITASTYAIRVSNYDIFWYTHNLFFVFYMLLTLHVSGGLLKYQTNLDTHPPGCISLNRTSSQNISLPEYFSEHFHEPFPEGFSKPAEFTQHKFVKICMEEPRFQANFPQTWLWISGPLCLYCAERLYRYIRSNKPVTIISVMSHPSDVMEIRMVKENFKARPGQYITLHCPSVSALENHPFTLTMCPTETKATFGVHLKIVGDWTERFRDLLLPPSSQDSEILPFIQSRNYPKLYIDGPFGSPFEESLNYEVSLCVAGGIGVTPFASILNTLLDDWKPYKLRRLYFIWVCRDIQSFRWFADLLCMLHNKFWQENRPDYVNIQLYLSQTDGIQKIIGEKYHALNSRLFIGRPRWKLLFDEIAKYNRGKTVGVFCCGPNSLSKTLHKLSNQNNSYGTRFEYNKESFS

As for `C[N+](C)(C)CCCCCCNC(=O)[C@H]1C[C@H]2C(=O)N3CCC[C@H]3C(=O)N2[C@H]1c1cccc(OCCO)c1`, the z-score is -0.507 (inactive) in test [1]; 5.47 (inactive) in test [3]; 0.64 (inactive) in test [4]; -2.56 (inactive) in test [5]; 0.498 (inactive) in test [6]; -0.632 in [7]. In addition, the z-score in test [8] is 1.18 (inactive); in [9], 1.27 (inactive); in test [10], 0.865. In test [2], this molecule showed a composite z-score of 0.0683.

With `N#Cc1ccc(NN2C(C(O)c3ccccc3)C=CC3C(=O)N(c4ccccc4)C(=O)C32)cc1` (stereo not given), the z-score in test [1] was -1.28 (inactive); in test [3] it was 9.06 (active); in test [4] it was 0.611 (inactive); in test [5], 1.65 (inactive); in test [6], 0.58 (inactive); in [7], -0.823. The z-score in [8] was -2.08 (inactive); in [9], -5.5 (inactive); in test [10], -3.44. The molecule further came in with a composite z-score in [2] of 0.0077.

`CC(C)(C)OC(=O)CC[C@]1(C(=O)O)COC(c2ccc(OCCCO)cc2)=N1`: the z-score in test [1] was -0.283 (inactive); in test [3], 2.54 (inactive); in test [4], -0.0827 (inactive); in [5] it was 0.091 (inactive); in [6], 0.0515 (inactive); in test [7], -0.426. Besides, the z-score in [8] is 0.0212 (inactive); in test [9], 0.624 (inactive); in [10] it was 0.487. The composite z-score in test [2] came to 0.126.

`O=C(Nc1cc(Br)ccc1C(=O)NCc1cccc(O)c1)c1ccccc1`: the z-score was 1.41 (inactive) in [1]; 17.5 (active) in test [3]; 4.24 (inactive) in [4]; -0.222 (inactive) in [5]; 2.17 (inactive) in test [6]; -0.645 in [7]. For the same molecule, the figures for the z-score in [8], in test [9] and in test [10] were -1.57 (inactive), -1.69 (inactive) and -1.3, respectively. The molecule also showed a composite z-score in [2] of 0.388.

Turning to `COCCCNC(=O)[C@@H]1c2ccccc2C(=O)N(c2ccc(C)cn2)[C@H]1c1ccc(CO)cc1`, the z-score in test [1] is -0.889 (inactive); in test [3], 1.21 (inactive); in [4], -0.205 (inactive); in [5] it was 1.74 (inactive); in test [6], 0.205 (inactive); in test [7], -0.112. For the same molecule, the values for the z-score in test [8], in test [9] and in test [10] were 0.837 (inactive), -0.797 (inactive) and -0.00783, respectively. In test [2], this molecule gave a composite z-score of -0.0984.

`COC(=O)[C@@]1(Cc2ccccc2)[C@H]2c3cc(C(=O)N(C)C)n(Cc4ccccn4)c3C[C@H]2CN1C(=O)c1ccccc1`: the z-score in [1] was -1.59 (inactive); in test [3], 1.32 (inactive); in [4], 0.458 (inactive); in test [5], 0.365 (inactive); in [6], 0.544 (inactive); in test [7], -0.733. The figures for the z-score in test [8], in [9] and in test [10] were 0.048 (inactive), -1.87 (inactive) and -2.08, respectively. Further, in test [2], the composite z-score worked out at 0.378.

For `N#Cc1ccc(NN2C(C(O)c3ccco3)C=CC3C(=O)N(c4ccccc4)C(=O)C32)cc1` (stereo not given), the z-score in test [1] is -4.51 (inactive); in [3], 7.71 (inactive); in [4], 1.67 (inactive); in [5], 1.12 (inactive); in test [6], 0.826 (inactive); in test [7] it was -0.555. The z-score in [8] was -0.911 (inactive); in test [9], -4.51 (inactive); in test [10], -2.69. This molecule also yielded a composite z-score in test [2] of 0.135.

Consider `CCCC[C@@H](O)C1=C(COc2ccccc2)Cn2c(=O)n(-c3ccccc3)c(=O)n2[C@H]1CO`, for which the z-score in test [1] is 2.85 (inactive); in [3], 2.58 (inactive); in test [4], -0.478 (inactive); in test [5], -0.34 (inactive); in test [6] it was -2.27 (inactive); in [7], 0.814. Further, the z-score is -0.809 (inactive) in [8], 0.33 (inactive) in test [9] and -0.235 in test [10]. This molecule displayed a composite z-score in test [2] of -0.275.

In the case of `CC1CC/C=C\[C@H]2OC34C=CCN(c5ccc(Cl)cc5)C(=O)[C@H]3N(C(CO)C(C)C)C(=O)[C@]4(C)C2C(=O)O1` (stereo not given in full), the z-score in [1] is -0.397 (inactive); in test [3], 2.3 (inactive); in test [4], 0.798 (inactive); in test [5], 0.647 (inactive); in test [6] it was 0.647 (inactive); in test [7], -0.631. Besides, the z-score in test [8] is 1.86 (inactive); in test [9] it was -0.264 (inactive); in test [10], 2.39. The composite z-score in [2] was determined as 0.188.

For `COCCOC(=O)N1C(=O)[C@@]2(c3cc(C#CC4(O)CCCCCC4)ccc31)[C@H](C(=O)NC[C@H](O)c1ccccc1)[C@H]1C(=O)O[C@H](c3ccccc3)[C@H](c3ccccc3)N1[C@@H]2c1ccc(OCCO)cc1`, the z-score is 1.07 (inactive) in [1]; 3.85 (inactive) in [3]; 1.58 (inactive) in [4]; -1.29 (inactive) in [5]; 1.03 (inactive) in [6]; 0.0102 in [7]. Moreover, the z-score in [8] was 1.55 (inactive); in [9], 1.01 (inactive); in test [10], 0.979. In addition, the composite z-score in test [2] was -0.007.

Turning to `O=C1NC(=O)C2C1C=CC(C(O)CCc1ccccc1)N2Nc1ccccn1` (stereo not given), the z-score in test [1] is 0.0468 (inactive); in test [3], -0.247 (inactive); in test [4], -0.752 (inactive); in [5], -0.548 (inactive); in [6] it was -1.97 (inactive); in [7], 1. The z-score in test [8] is -1.43 (inactive); in test [9], -3.34 (inactive); in [10], -1.52. Besides, in [2], the composite z-score was determined as 0.0844.

Turning to `CCCCC(=C=CC[C@H](O)c1ccccc1OCCO)C[C@H](O)c1ccccn1`, the z-score in test [1] is 1.47 (inactive); in test [3], 4.7 (inactive); in [4], 1.16 (inactive); in [5], 2.3 (inactive); in test [6] it was 0.576 (inactive); in [7] it was 0.822. Also, the values for the z-score in [8], in test [9] and in [10] were -0.778 (inactive), -0.193 (inactive) and -1.37, respectively. Further, the composite z-score in test [2] is -0.0536.

On to `COc1cc(NN2C(C(O)c3ccc(I)cc3)C=CC3C(=O)N(C)C(=O)C32)cc(OC)c1OC` (stereo not given), for which the z-score is -0.0511 (inactive) in test [1]; 0.318 (inactive) in test [3]; 0.168 (inactive) in [4]; 1.59 (inactive) in test [5]; -0.374 (inactive) in [6]; 1.28 in test [7]. Further, the values for the z-score in test [8], in test [9] and in test [10] were -2.45 (inactive), -4.04 (inactive) and -2.92, respectively. Further, the composite z-score in test [2] turned out to be 0.125.
